For 17 molecules, Potency, max response and outcome results are on record in PubChem BioAssay (NCATS).

Inconclusive results are not listed. Unmarked numbers belong to inactive results. Calls of active or inactive are those of the source. Calls come from the whole dose curve; as a rule, active = well fitted inhibition curve with a large enough effect; inconclusive = small, poorly fitted or top-dose-only effect; inactive = flat fitted curve, though single readings scatter.

One assay concerns HEK293. The assay can be described thus: Cytotoxic Profiling of Annotated Libraries Using Quantitative High-Throughput Screening (AID 1296008). For max response: % is set by controls: 0 for no effect and ±100 for the full control effect. Conditions: Five cell lines viability, CellTiter-Glo ATP luminescence, 48-72 h; max response: stronger effect = lower value. In a few lines: (§1)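 Compounds were pin-transferred onto cells and incubated 48 or 72 hr at 37 degree Celsius, 95% humidity. CellTiter-Glo was added, plates sat 10 min at room temperature, then ATP-coupled luminescence was imaged as the viability read-out.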
(Cellular ATP, detected with luciferase, serves as a proxy for viable cell number.)

The subject of assay [1] is HaCat. Described as above. As to conditions: Five cell lines viability, CellTiter-Glo ATP luminescence, 48-72 h; max response: stronger effect = lower value. The essentials: as §1
The subject of a further assay is KB-3-1. Described as above. Conditions: Five cell lines viability, CellTiter-Glo ATP luminescence, 48-72 h; max response: stronger effect = lower value. The essentials:
as §1

The subject of assay [2] is NIH3T3. The assay is described as above. Conditions: Five cell lines viability, CellTiter-Glo ATP luminescence, 48-72 h; max response: stronger effect = lower value. In a few lines:
as §1

The test system of the next assay is MCC-13. The assay can be described thus: qHTS assay to identify novel small-molecules to repurpose for Merkel cell carcinoma treatment (AID 1296009). Conditions: MCC and control cell lines, CellTiter-Glo viability, 72 h; series mostly up to 46 µM. The essentials:
(§2)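 Cells exposed to NPC (8-point) and MIPE (11-point) compound dilutions for 72 hr at 37 degree celsius; viability read by CellTiter-Glo luminescence, normalized to no-cell and DMSO in-plate controls.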

For the next assay, the system named is MCC-26. The assay is described as above. As to conditions: MCC and control cell lines, CellTiter-Glo viability, 72 h; series mostly up to 46 µM. In a few lines: as §2
The subject of the next assay is MKL-1. The assay is described as above. As to conditions: MCC and control cell lines, CellTiter-Glo viability, 72 h; series mostly up to 46 µM. The essentials:
as §2

A further assay deals with UISO. Described as above. Conditions: MCC and control cell lines, CellTiter-Glo viability, 72 h; series mostly up to 46 µM. In a few lines:
as §2

The next assay has as its system MKL-2. The assay is described as above. As to conditions: MCC and control cell lines, CellTiter-Glo viability, 72 h; series mostly up to 46 µM. The essentials:
as §2

The subject of a further assay is WaGa. The description is as above. Conditions: MCC and control cell lines, CellTiter-Glo viability, 72 h; series mostly up to 46 µM. The essentials: as §2
A further assay deals with SC27B. The assay can be described thus: qHTS profiling for inhibitors of Plasmodium falciparum proliferation (AID 504749). Conditions: P. falciparum in erythrocytes, SYBR Green DNA, 72 h; series mostly up to 28.7 µM. In a few lines: (§3)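 P. falciparum-infected erythrocytes (0.3% parasitemia, 2.5% hematocrit final) were exposed to compounds for 72 h at 37 C in 5% CO2, then lysed with SYBR Green buffer overnight at room temperature; parasite DNA fluorescence was normalized to artemisinin and DMSO controls.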

The test system of another assay is TAB113. The description is as above. Conditions: P. falciparum in erythrocytes, SYBR Green DNA, 72 h; series mostly up to 28.7 µM. The essentials: as §3
The next assay deals with TAB165. The description is as above. Conditions: P. falciparum in erythrocytes, SYBR Green DNA, 72 h; series mostly up to 28.7 µM. In a few lines:
as §3

The test system of assay [3] is CRL-7250. The assay can be described thus: Cytotoxic Profiling of Annotated Libraries Using Quantitative High-Throughput Screening (AID 1296008). For max response: % is set by controls: 0 for no effect and ±100 for the full control effect. Conditions: Five cell lines viability, CellTiter-Glo ATP luminescence, 48-72 h; max response: stronger effect = lower value. In a few lines:
as §1

In a further assay the test system is TAB109. Briefly: qHTS profiling for inhibitors of Plasmodium falciparum proliferation (AID 504749). As to conditions: P. falciparum in erythrocytes, SYBR Green DNA, 72 h; series mostly up to 28.7 µM. The essentials: as §3
A general note: qHTS replaces the single test concentration by a dilution series.

In assay [4] the test system is HACAT. The assay can be described thus: qHTS assay to identify novel small-molecules to repurpose for Merkel cell carcinoma treatment (AID 1296009). As to conditions: MCC and control cell lines, CellTiter-Glo viability, 72 h; at 44.8 µM (top of the series) unless noted. The essentials:
as §2

For a further assay, the system named is HEK293T. Described as above. Conditions: MCC and control cell lines, CellTiter-Glo viability, 72 h; at 44.8 µM (top of the series). In a few lines: as §2
The subject of another assay is W2. Briefly: qHTS profiling for inhibitors of Plasmodium falciparum proliferation (AID 504749). As to conditions: P. falciparum in erythrocytes, SYBR Green DNA, 72 h; series mostly up to 28.7 µM. In a few lines: as §3
The test system of assay [5] is NIH3T3. The assay can be described thus: qHTS assay to identify novel small-molecules to repurpose for Merkel cell carcinoma treatment (AID 1296009). Conditions: MCC and control cell lines, CellTiter-Glo viability, 72 h; at 44.8 µM (top of the series) unless noted. The essentials: as §2
For assay [6], the system named is CRL-7250. The assay is described as above. As to conditions: MCC and control cell lines, CellTiter-Glo viability, 72 h; at 44.8 µM (top of the series) unless noted. The essentials: as §2
Note: nearly all actives have a fitted effect of over 60% in size.
Potency is the fitted concentration of half-maximal effect.

In the case of `NC1(c2ccccc2)CCCCC1`, the Potency in the assay on HEK293 was 38.2 µM (active). Also, the max response is 1.23% in the assay on HaCat [1], 1.89% with KB-3-1 and -27.2% in the assay with NIH3T3 [2]. The Potency entry with MCC-13, in the assay on MCC-26, in the assay on MKL-1 and in the assay on UISO was “inactive” in each case.

`CCOC(C(=O)OCCN(C)C)(c1ccccc1)c1ccccc1`: the max response in the assay on HEK293 is -2.86%. Moreover, the Potency entry in the assay with MCC-13, with MCC-26, in the assay with MKL-1, in the assay on MKL-2, in the assay on UISO and in the assay with WaGa was “inactive” in each case.

Turning to `N#Cc1nn(-c2c(Cl)cc(C(F)(F)F)cc2Cl)c(N)c1S(=O)C(F)(F)F` (stereo unspecified), the Potency is 5.01 µM (active) with SC27B, 6.31 µM (active) with TAB113, 6.31 µM (active) in the assay on TAB165 and 23.7 µM (active) with MKL-2. Also, the max response is -17% with CRL-7250 [3], -11.3% in the assay on HaCat [1] and -1.94% in the assay on KB-3-1. The Potency entry with MCC-13 and in the assay with MCC-26 was “inactive” each time.

Turning to `COc1ccc2c(C(=O)c3ccc(Cl)cc3)c(C)n(CC(=O)O)c2c1`, the values for the max response in the assay with CRL-7250 [3] and in the assay on NIH3T3 [2] were -9.6% and -34.1%, respectively. Also, the call with KB-3-1 was inactive. In addition, the Potency with UISO is 26.6 µM (active).

With `CCN(Cc1ccc(Cl)nc1)/C(=C/[N+](=O)[O-])NC`, the Potency result in the assay on SC27B, in the assay on TAB109, in the assay with TAB113, in the assay with TAB165, in the assay on MCC-13 and with MCC-26 was “inactive” in each case. The Potency result with MKL-1, in the assay with MKL-2, with UISO and in the assay with WaGa was “inactive” throughout. Further, the max response was -14.2% in the assay on CRL-7250 [3] and 3.9% in the assay with NIH3T3 [2]. Moreover, the molecule was called inactive in the assay on HaCat [1], in the assay with HACAT [4] and in the assay on HEK293T.

In the case of `Clc1ccc(CO/N=C(\Cn2ccnc2)c2ccc(Cl)cc2Cl)c(Cl)c1`, the Potency was 3.16 µM (active) in the assay on SC27B; 3.55 µM (active) with TAB109; 2.51 µM (active) with TAB113; 1.41 µM (active) in the assay on TAB165; 1.69 µM (active) in the assay with W2. Also, the results for the max response in the assay on CRL-7250 [3] and in the assay with KB-3-1 were -2.86% and 0.479%, respectively. Also, the Potency entry with MCC-26 was “inactive”.

As to `CCN1CCCC1CNC(=O)C(O)(c1ccccc1)c1ccccc1` (stereo unspecified), the max response was -23.4% in the assay on CRL-7250 [3] and -7.18% in the assay on HaCat [1]. Moreover, the call with NIH3T3 [2], with HEK293T and in the assay on NIH3T3 [5] was inactive. Besides, the Potency result with MCC-13, with MCC-26, in the assay with MKL-1, in the assay on MKL-2, with UISO and in the assay on WaGa was “inactive” each time.

With `Cc1ncc2n1-c1ccc(Cl)cc1C(c1ccccc1F)=NC2`, the Potency result in the assay with SC27B, with TAB109, in the assay with TAB113, in the assay with TAB165, in the assay with W2 and with MCC-13 was “inactive” throughout. Also, the Potency entry with MCC-26, with MKL-1, with MKL-2 and with UISO was “inactive” in each case. The max response in the assay on HEK293 is -4.93%; with KB-3-1, -24.4%; in the assay on NIH3T3 [2], -10.5%. Moreover, the molecule was classed as inactive in the assay on HaCat [1] and in the assay on HACAT [4].

For `C[C@H](N)[C@H](O)c1ccc(O)c(O)c1`, the call in the assay with HaCat [1] and in the assay on HACAT [4] was inactive. In addition, the max response with KB-3-1 was -14.6%; in the assay with NIH3T3 [2], -48.1%. The Potency result with MCC-13, in the assay with MCC-26, with MKL-1, in the assay with UISO and in the assay with WaGa was “inactive” each time.

Turning to `CC(=O)OC1(c2ccccc2)CCN(CCc2ccccc2)CC1`, the max response was -10.1% in the assay on HaCat [1], -24% with KB-3-1 and -21.5% in the assay with NIH3T3 [2]. In addition, the Potency result in the assay on MKL-1 is “inactive”. Further, the Potency with UISO is 24.8 µM (active).

Regarding `Clc1ccc(C(OCCN2CCCCC2)c2ccccc2)cc1` (stereo unspecified), the max response was -5.7% in the assay with HaCat [1] and -23.9% in the assay with KB-3-1. Further, the Potency entry with MCC-13, with MCC-26, with MKL-1 and with MKL-2 was “inactive” each time.

Regarding `Nc1ccccc1C(=O)OCC(O)CO` (stereo unspecified), the max response is 1.8% in the assay on CRL-7250 [3] and -1.39% in the assay with NIH3T3 [2]. Moreover, the molecule was called inactive with HEK293T. Also, the Potency result with MCC-13, in the assay on MCC-26, in the assay with MKL-1, with MKL-2, with UISO and in the assay with WaGa was “inactive” each time.

As for `O=C1CN2CCOC2(c2ccccc2Cl)c2cc(Cl)ccc2N1` (stereo unspecified), the outcome in the assay with CRL-7250 [3], in the assay on NIH3T3 [2], in the assay with CRL-7250 [6] and in the assay on NIH3T3 [5] was inactive. The max response with HaCat [1] is -2.33%. In addition, the Potency result in the assay on MCC-13, in the assay with MCC-26, in the assay with MKL-1, in the assay with MKL-2, in the assay with UISO and in the assay on WaGa was “inactive” throughout.

Consider `C#C[C@]1(O)C=C[C@H]2[C@@H]3CCC4=CC(=O)CC[C@@H]4[C@H]3CC[C@@]21CC`, for which the max response with CRL-7250 [3] was 0.605%; in the assay on KB-3-1 it was -9.68%. Also, the call with HaCat [1] and in the assay on HACAT [4] was inactive. Besides, the Potency entry in the assay on MCC-13, with MCC-26, in the assay with MKL-1, in the assay on MKL-2, in the assay on UISO and in the assay on WaGa was “inactive” in each case.

As to `CCOC(=O)C1(c2ccccc2)CCN(CCc2ccc(N)cc2)CC1`, the max response is -7.28% with CRL-7250 [3], -21.6% with HaCat [1] and 2.24% with NIH3T3 [2]. The Potency entry with MCC-13, with MCC-26, in the assay with MKL-1, with MKL-2 and in the assay on WaGa was “inactive” throughout.

On to `C1CN2CCC1CC2`, for which the max response in the assay on CRL-7250 [3] was -5.27%. For the same molecule, the outcome with HaCat [1], with NIH3T3 [2], in the assay with HACAT [4] and in the assay with NIH3T3 [5] was inactive. The Potency result in the assay on MCC-13, in the assay with MCC-26, with MKL-1, in the assay with MKL-2, with UISO and with WaGa was “inactive” each time.

Regarding `CCCC(C)C1(CC)C(=O)N=C(S)NC1=O` (stereo unspecified), the max response with CRL-7250 [3] is -2.8%; in the assay with HaCat [1], -26.2%; in the assay on NIH3T3 [2], -2.94%. In addition, in the assay with HEK293T, the result was inactive. The Potency entry in the assay with MCC-13, in the assay on MCC-26, in the assay with MKL-1, in the assay on MKL-2, in the assay with UISO and with WaGa was “inactive” throughout.
